13 compounds from PubChem BioAssay can be followed below.

Activity calls are given as the source filed them.

Test [1] deals with Plasmodium falciparum Sir2 (PF13_0152, Sir2A). The experiment in a line: Plasmodium falciparum Sir2A binding compounds – biochemical, small-molecule microarray, 635 nm fluorescence, primary screen (AID 1098).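 Further: score merges spot fluorescence intensity with its signal-to-noise ratio.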 The note with it: fluorescence 635 nm, higher = more signal.
Test [2] in a line: probe aDKK1 binding to arrayed compounds – biochemical, biotinylated probe, 635/667 nm fluorescence, primary screen (AID 1099).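 Further: score merges 667nm spot fluorescence with signal to noise across triplicate slides; reference of the scale not given here.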 The note with it: small-molecule microarray, higher = more signal.
Test [3] can be described thus: probe aCHRDL2 binding to arrayed compounds – biochemical, biotinylated probe, 635/667 nm fluorescence, primary screen (AID 1100). The following applies: small-molecule microarray, higher = more signal.
The nature of test [4]: change in splice reporter luminescence, either direction, cell-based, HEK293, spliceosome inhibition project, primary screen (AID 1101).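 Further: HEK293 cells carrying a splicing-competent luciferase reporter gene; test concentration not given here.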 The note with it: HEK293 splicing luciferase reporter, 24 h, higher = more signal, called active from +8 up or from −8 down.
The target of test [5] is Fibroblast growth factor 10 (Homo sapiens) (UniProt O15520). The experiment in a line: compounds binding fibroblast growth factor 10 – biochemical, small-molecule microarray, 635 nm fluorescence, primary screen (AID 1102). The note with it: FGF10 binding, fluorescence 635 nm, higher = more signal.
Chain of Fibroblast growth factor 10 (Homo sapiens) (O15520 whole entry, looked up): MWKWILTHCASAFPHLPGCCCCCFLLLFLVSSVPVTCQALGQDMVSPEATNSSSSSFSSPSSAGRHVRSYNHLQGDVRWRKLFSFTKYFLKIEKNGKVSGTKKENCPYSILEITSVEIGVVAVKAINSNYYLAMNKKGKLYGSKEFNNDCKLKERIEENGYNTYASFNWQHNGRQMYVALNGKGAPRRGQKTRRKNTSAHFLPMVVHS
Test [6] has as its system glycogen synthase kinase-3 (GSK3A per assay name; protocol says GSK3B). The experiment in a line: compounds binding glycogen synthase kinase-3 – biochemical, small-molecule microarray, 635 nm fluorescence, GSK3A, primary screen (AID 1103). Further: the record names both GSK3A and GSK3B. The following applies: fluorescence 635 nm, higher = more signal.
The target of test [7] is Epidermal growth factor receptor (Homo sapiens) (UniProt P00533). The experiment in a line: compounds binding epidermal growth factor receptor – biochemical, small-molecule microarray, 635 nm fluorescence, primary screen (AID 1104).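 Further: score merges 667 nm emission intensity with spot signal to noise over triplicate slides.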 The following applies: EGFR binding, higher = more signal.
Chain of Epidermal growth factor receptor (Homo sapiens) (P00533 whole entry, looked up): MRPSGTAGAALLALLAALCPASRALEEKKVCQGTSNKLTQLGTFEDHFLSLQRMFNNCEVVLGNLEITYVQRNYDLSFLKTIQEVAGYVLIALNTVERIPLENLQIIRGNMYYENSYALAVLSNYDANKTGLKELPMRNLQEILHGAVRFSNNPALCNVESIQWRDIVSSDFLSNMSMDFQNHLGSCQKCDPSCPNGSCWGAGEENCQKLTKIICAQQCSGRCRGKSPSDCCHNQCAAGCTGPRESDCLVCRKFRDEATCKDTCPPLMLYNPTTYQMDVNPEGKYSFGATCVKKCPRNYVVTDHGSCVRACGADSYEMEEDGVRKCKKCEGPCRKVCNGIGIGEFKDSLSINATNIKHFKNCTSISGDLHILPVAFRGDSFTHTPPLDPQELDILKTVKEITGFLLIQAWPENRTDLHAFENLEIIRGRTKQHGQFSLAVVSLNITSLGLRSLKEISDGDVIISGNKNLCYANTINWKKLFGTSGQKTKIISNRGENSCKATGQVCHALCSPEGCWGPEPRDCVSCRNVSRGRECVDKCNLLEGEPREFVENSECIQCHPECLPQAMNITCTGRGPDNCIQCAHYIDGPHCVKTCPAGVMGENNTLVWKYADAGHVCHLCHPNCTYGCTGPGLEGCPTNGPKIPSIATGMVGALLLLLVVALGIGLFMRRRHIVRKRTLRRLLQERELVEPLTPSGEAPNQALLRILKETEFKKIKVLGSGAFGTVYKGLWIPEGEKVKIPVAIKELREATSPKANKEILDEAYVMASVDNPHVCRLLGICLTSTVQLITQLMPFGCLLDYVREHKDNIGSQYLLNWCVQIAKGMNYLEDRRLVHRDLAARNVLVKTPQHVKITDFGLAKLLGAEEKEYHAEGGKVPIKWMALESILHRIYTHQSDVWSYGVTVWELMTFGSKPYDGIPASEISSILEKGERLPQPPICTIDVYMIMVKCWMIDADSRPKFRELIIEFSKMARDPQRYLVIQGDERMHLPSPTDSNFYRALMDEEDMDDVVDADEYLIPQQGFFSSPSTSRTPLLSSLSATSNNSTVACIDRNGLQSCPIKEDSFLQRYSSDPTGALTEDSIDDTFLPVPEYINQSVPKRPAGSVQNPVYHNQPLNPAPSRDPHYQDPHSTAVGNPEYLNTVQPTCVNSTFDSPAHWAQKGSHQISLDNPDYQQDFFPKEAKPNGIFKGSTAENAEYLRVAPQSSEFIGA
The target of test [8] is Follistatin-related protein 3 (Homo sapiens) (UniProt O95633). The experiment in a line: compounds binding follistatin-related protein 3 – biochemical, small-molecule microarray, 635 nm fluorescence, primary screen (AID 1105).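 Further: score merges emission near 667 nm and signal to noise per printed spot across three slides.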 The note with it: FSTL3 binding, higher = more signal.
Chain of Follistatin-related protein 3 (Homo sapiens) (O95633 whole entry, looked up): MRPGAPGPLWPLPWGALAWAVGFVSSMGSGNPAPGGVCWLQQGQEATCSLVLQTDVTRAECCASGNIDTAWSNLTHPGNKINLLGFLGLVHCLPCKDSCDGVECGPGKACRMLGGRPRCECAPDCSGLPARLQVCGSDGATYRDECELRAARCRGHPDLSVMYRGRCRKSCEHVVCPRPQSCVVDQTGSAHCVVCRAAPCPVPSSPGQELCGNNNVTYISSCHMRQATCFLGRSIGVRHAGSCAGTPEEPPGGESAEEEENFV
In test [9] the target is Dickkopf-related protein 1 (Homo sapiens) (UniProt O94907). The experiment in a line: small molecules binding DKK1 protein – biochemical, small-molecule microarray, 635 nm fluorescence scan, primary screen (AID 1106).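 Further: score merges emission near 667 nm with signal to noise over three replicate slides.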 The note with it: higher = more signal.
Chain of Dickkopf-related protein 1 (Homo sapiens) (O94907 whole entry, looked up): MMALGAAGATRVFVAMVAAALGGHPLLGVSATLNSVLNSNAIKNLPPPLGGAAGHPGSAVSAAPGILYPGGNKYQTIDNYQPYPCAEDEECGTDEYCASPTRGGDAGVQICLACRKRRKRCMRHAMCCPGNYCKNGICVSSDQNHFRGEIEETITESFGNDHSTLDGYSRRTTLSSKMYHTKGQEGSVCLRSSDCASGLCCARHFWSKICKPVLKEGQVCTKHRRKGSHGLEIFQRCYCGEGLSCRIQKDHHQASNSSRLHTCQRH
Test [10] relates to Inhibin beta A chain (activin A). The experiment in a line: small molecules binding activin A – biochemical, small-molecule microarray, 635 nm fluorescence scan, primary screen (AID 1107).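 Further: mouse activin A protein probed at 4.33 µg/mL on printed slides; score merges bound-protein fluorescence near 667 nm with spot signal-to-noise.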 The following applies: INHBA, higher = more signal.

Turning to `O=C1OCCC=C1C(O)CCc1ccccc1` (stereo not given), the composite z-score in test [1] is 0.11; in test [2], -0.344; in [3] it was -0.293; in test [5], 0.248; in test [6], 0.216; in test [7], 0.386. The results for the composite z-score in test [8], in test [9] and in test [10] were 0.527, 0.586 and 0.62, respectively. In test [4], the z-score was -0.278 (inactive).
As for `COc1ccc(O[C@H]2C=C[C@@H](c3ccccc3)O[C@@H]2COC(=O)CCC(C)=NO[C@@H]2O[C@H](COC(C)=O)[C@@H](OC(C)=O)[C@H](OC(C)=O)[C@H]2OC(C)=O)cc1`, the composite z-score was 0.538 in test [1]; -0.397 in test [2]; -0.374 in [3]; 0.799 in test [5]; 1.01 in test [6]; 0.609 in test [7]. In addition, the composite z-score in test [8] is 1.12; in test [9], 0.275; in test [10], -0.116. Also, the z-score in [4] was -0.315 (inactive).
With `CCOC(=O)[C@H](CC(C)C)NC(=O)CCC1CC(OC(=O)NCc2cccc3ccccc23)CC2(CCCC(COC(=O)NCCCN3CCCC3=O)O2)O1` (stereo not given in full), the composite z-score in [1] is 0.389; in [2], -0.171; in test [3] it was -0.38; in test [5] it was 0.408; in test [6], 0.819; in test [7], 0.384. Also, the results for the composite z-score in test [8], in test [9] and in [10] were 0.787, 0.583 and 0.0612, respectively. Also, in test [4], the z-score was -0.406 (inactive).
Regarding `CC(CCN1CCCCc2nc(C)c(C)cc21)=NO[C@@H](C)c1cn([C@H](CO)Cc2ccccc2)nn1`, the composite z-score was 0.683 in test [1]; -0.217 in [2]; -0.46 in [3]; 0.0253 in [5]; 0.54 in test [6]; 0.593 in test [7]. For the same compound, the composite z-score came to 0.902 in test [8], 1.17 in test [9] and 0.788 in test [10]. Moreover, the z-score in test [4] was 0.16 (inactive).
With `C=C(C)C(=O)OCC1CN2[C@@H](CC[C@@H](C)[C@@H]2c2ccc(Br)cc2)C(=O)O1` (stereo not given in full), the composite z-score in test [1] is 0.299; in test [2], -0.201; in test [3], -0.118; in test [5] it was 0.237; in [6], 0.363; in test [7] it was -0.202. The composite z-score in [8] was 0.0267; in test [9] it was 0.147; in test [10], -0.0608. For the same compound, the z-score in [4] is 0.411 (inactive).
In the case of `CO[C@H]1COC(=O)CCC[C@@H](C)[C@H](OC)COC(=O)[C@@H](C)NC(=O)CC=C[C@@H]1C`, the composite z-score in test [1] is 1.69; in [2], -0.502; in test [3] it was -1.14; in test [5], 0.313; in test [6] it was 0.97; in test [7], 1.2. Besides, the composite z-score in [8] came out at 0.938; in test [9], 1.57; in [10], 1.21. For the same compound, in test [4], the z-score was -1.15 (inactive).
Consider `C=CC[C@@H]1C=C[C@H](ON=C(C)CCN2CCc3nc(-c4ccccc4)c(-c4ccccc4)cc3C2)[C@@H](CO)O1`, for which the composite z-score was 0.775 in test [1]; -0.243 in test [2]; -0.574 in [3]; 0.524 in test [5]; 0.702 in test [6]; 0.359 in [7]. The composite z-score in test [8] is 0.808; in test [9], 0.627; in [10], 1.07. In addition, in test [4], the z-score is 0.0139 (inactive).
With `COc1ccc(COC(=O)NN=C2C[C@@H](O)[C@@H](O)[C@@H]3[C@@H]4C(=O)N(Cc5ccccc5)C(=O)[C@@H]4CC[C@H]23)cc1`, the composite z-score in test [1] is -0.515; in test [2] it was 0.743; in [3], 1.39; in test [5], -0.259; in test [6], -0.623; in test [7], -0.432. Further, the composite z-score in test [8] was -0.22; in test [9], -1.15; in test [10], 0.0152. For the same compound, the z-score in test [4] was -0.262 (inactive).
As for `C#CCCCON=C1C[C@@H](O)[C@@H](O)[C@@H]2[C@@H]3C(=O)N(C(C)(C)C)C(=O)[C@@H]3CC[C@H]12`, the composite z-score in [1] is 0.115; in test [2] it was 0.765; in [3], 1.24; in test [5] it was -0.165; in test [6], -0.656; in test [7], -0.0084. The composite z-score in test [8] was -0.866; in test [9], -0.996; in [10], 0.615. In addition, the z-score in test [4] was 0.233 (inactive).
As to `CCOC(=O)CCN1C(=O)[C@H]2[C@H]3[C@H](O)[C@H](O)CC(=NOCC(C)C)[C@H]3CC[C@H]2C1=O`, the composite z-score in test [1] was -0.108; in test [2], 0.16; in test [3] it was 0.782; in test [5] it was -0.147; in [6], -0.239; in [7], 0.214. The composite z-score in test [8] is -0.276; in test [9], -0.0273; in test [10], 0.617. In test [4], the z-score was 0.108 (inactive).
As to `CO[C@@H]1COC(=O)CC=C[C@H](C)[C@H](OC)COC(=O)[C@H](C)NC(=O)CC=C[C@H]1C`, the composite z-score in test [1] was 0.657; in test [2] it was -0.546; in test [3], -1.31; in test [5], 0.616; in test [6], 0.918; in test [7], 0.745. Moreover, the composite z-score stood at 1.44 in test [8], 1.18 in test [9] and 1.74 in [10]. In addition, the z-score in [4] is 0.671 (inactive).
As for `C#CCCCON=C1[C@H]2CCn3c(=O)n(-c4ccccc4)c(=O)n3[C@H]2[C@H](O)[C@@H]2O[C@H]12`, the composite z-score in [1] was 0.164; in test [2] it was 0.238; in test [3], -0.615; in [5], 0.291; in test [6], 0.621; in test [7], 0.537. The composite z-score worked out at 0.725 in [8], 0.521 in test [9] and 0.127 in test [10]. Further, the z-score in test [4] is -1.65 (inactive).
With `CC(CCN1CCCCc2nc(C)c(C)cc21)=NO[C@H](C)c1cn([C@H](CO)Cc2ccccc2)nn1`, the composite z-score in test [1] was 0.79; in test [2], -0.0963; in test [3], -0.65; in test [5], 0.383; in [6], -0.393; in test [7] it was 0.773. The composite z-score in [8] is 1.25; in test [9], 0.885; in test [10], 1.15. Besides, in test [4], the z-score was 0.339 (inactive).
